Abeta yeast res: qHTS for compounds that reverse cellular toxicity of Amyloid beta (A-beta) peptide in yeast: Primary Screen; yeast expressing A-beta42, growth rescue, OD600, 48 h; response scale: 0% DMSO, 100% iron-clioquinol control; Potency, µM (highest dose often 46.1 µM), usual class: activators; 0.063% of 410,000 active; further: potency means the concentration at half of the fitted maximal effect; nearly all actives have a fitted effect of over 55% in size
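Yeast growth medium received pinned compounds, then yeast cells expressing toxic A-beta were added; plates incubated at 30 C for 48 hr. Growth read as absorbance at 600 nm, normalized to DMSO and equimolar FeCl3 plus clioquinol controls.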
FUS yeast rescue: qHTS for Suppressors of FUS Proteinopathy: Primary screen using FUS-linked yeast assay. S. cerevisiae FUS-expressing, growth rescue, OD600, 24 h. Potency, µM (highest dose often 76.6 µM), actives largely listed as activators. 0.24% of 390,000 active;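 further: potency means the concentration at half of the fitted maximal effect; plate controls were DMSO vehicle for no effect and reference control for full effect; nearly all actives have a fitted effect of over 55% in size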
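Absorbance at 600 nm, taken 24hr after compound addition, measured rescue of FUS-yeast growth at 30C. Induction used 2% galactose with seeding at OD 0.005. Controls: CP55940 from 92uM final, DMSO only.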
aSyn rescue: qHTS of alpha-syn Inhibitors; 0.14% of 370,000 active; Potency, µM (titrated, usually from 46.1 µM), inactives show top-dose growth rescue (activation), hits mostly activators; Yeast expressing alpha-synuclein, growth rescue, BacTiter-Glo, 24 h; further: potency means the concentration at half of the fitted maximal effect; % of control where 0% means no effect; nearly all actives have a fitted effect of over 65% in size
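Galactose-induced alpha-syn yeast (OD600=0.02, raffinose-pregrown) + pinned cpd, 24 hr, 30 deg C; growth by BacTiter-Glo luminescence. Growth restoration scores as activation.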
TDP-43 yeast inh: qHTS of TDP-43 Inhibitors; TDP-43 expressing yeast growth rescue, BacTiter-Glo, 24 h; Potency, µM (top dose mostly 46.1 µM), for the others: at the top dose growth rescue (activation), most hits filed as activators; 1.8% of 410,000 active; further: potency means the concentration at half of the fitted maximal effect; % of control where 0% means no effect; nearly all actives have a fitted effect of over 50% in size
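Growth rescue of TDP-43-toxic yeast measured as ATP luminescence (BacTiter-Glo). Cells grown to mid-log in raffinose, induced in galactose at OD600=0.02, exposed to compound 24 hr at 30 deg C.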
Akt phos inh: HTS Assay for Inhibitors of Akt Phophorylation: Primary Screen; activity change, % for hits at 50 µM; AID 651550, 2012; Neuro2A IGF-stimulated pAkt S473 HTRF, 20 min; stronger effect = lower value; 0.32% of 360,000 active; in the data active means activity change below about -80%; inconclusive means mostly about -51% to -80%; further: on the % scale 0 is the no-effect control and ±100 the full control effect
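Single-point screen (50 µM final compound) in Neuro2A cells stimulated 20 min with 6 nM IGF at 37 deg C. After lysis, Ser473-phosphorylated Akt read by HTRF (ex 330 nm, em 615/665 nm) as the 665/615 ratio.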
* hit, by the source's call; i = inactive; ? = inconclusive; / = not tested or not shown; [ ] = another dose, or the depositor's remark. An excerpt weighted towards active compounds, which were near 2.3% of everything screened. Unless noted, the call rests on the fitted dose curve; in most records, active means well fitted curve in the direction sought with a large enough effect; inconclusive means small, poorly fitted or top-dose-only effect, or another doubt; inactive means no such curve, though single readings can be large; an effect the other way counts as inactive or inconclusive.

SMILES	Abeta yeast res	FUS yeast rescue	aSyn rescue	TDP-43 yeast inh	Akt phos inh
O=[N+]([O-])c1cc([N+](=O)[O-])c2cccnc2c1Oc1ccccc1O	i	/	4%	2µM*	i
CC(C)(C)c1csc(Sc2ccc([N+](=O)[O-])cn2)n1	i	i	-12%	11µM*	i
CCc1ccc(OCC(=O)Nc2ccncc2)c(Br)c1	i	i	1%	2%	i
CCOc1cccc(C(=O)Nc2ccc(-c3nc4ncccc4o3)cc2C)c1	i	i	/	3%	/
O=C(Nc1ccc2c(c1)OCO2)C1Cc2c(-c3ccc4c(c3)OCO4)ccnc2O1 (centres undefined)	i	i	6%	28µM*	i
N#Cc1ccc(OS(=O)(=O)c2ccc(-c3ccon3)s2)cc1	i	i	7%	13µM*	i
Cc1ccc(NC(=O)N2CCC(c3ccccc3)C2)cc1C (centres undefined)	i	i	11%	?	i
N#Cc1nc(-c2ccc(COc3ccc(Cl)cc3)o2)oc1N1CCCCC1	i	i	/	11%	/
CN(C(=O)c1ccc2c(c1)N(Cc1ccccc1F)C(=O)c1ccccc1S2(=O)=O)C1CCCCC1	i	10µM*	/	-4%	/
COc1ccc(OC)c(C2=CC(=O)C[C@H](c3ccc4c(c3)OCO4)C2)c1	i	?	2%	25µM*	i
CC(=O)Nc1ccc(-c2ccnc3c2CC(C)(C(=O)Nc2ccc(C(C)C)cc2)O3)cc1 (centres undefined)	i	?	-35%	35µM*	i
Cc1[nH]c2ccccc2c1/C=N/Nc1ccc([N+](=O)[O-])cc1	i	i	10%	2.8µM*	i
Cc1c(O)ccc(C(=O)COc2ccc(F)cc2)c1O	i	i	1%	-10%	-89%*
COC1CCC2(C)C(=CCC3C4CC(O)CC4(C)CCC32)C1 (centres undefined)	i	/	16%	14µM*	i
O=C(CCn1c(=O)oc2ccccc21)Nc1nc2ccccc2s1	i	i	6%	28µM*	i
COCCNC(=O)c1c(NC(=O)Cc2coc3cc(C)ccc23)sc2c1CCCC2	i	?	/	?	/
Cc1cc(Cl)ccc1OCC(=O)N1CC(C)CC(C)C1 (centres undefined)	i	i	16%	?	i
C[C@H](NC(=O)NCc1ccc(F)cc1)C(=O)O	i	/	?	-11%	i
CC(=O)NC(C)(c1ccccc1)c1nc(-c2ccc(F)c(Cl)c2)cs1 (centres undefined)	i	i	6%	11µM*	i
Cc1ccc(NS(=O)(=O)c2ccc(-c3coc(C)n3)cc2)c(Br)c1	i	i	11%	?	i
COc1ccc(/C=C/c2ccc3cccc(O)c3n2)cc1Br	i	i	3%	?	i
Cc1ccc(CSc2nc3c(c(SCC(=O)O)n2)CCCC3)cc1	i	i	8%	35µM*	i
CCOC(=O)c1c(C)[nH]c(C(=O)OCC(=O)N2CC(C)OC(C)C2)c1C (centres undefined)	i	i	0%	7%	-130%*
Clc1ccc2nc(-c3ccncc3)cc(-c3ccccc3)c2c1	i	i	1%	22%	i
O=C(CCCOc1ccc(Cl)cc1Cl)N/N=C/c1ccccc1O	?	/	22µM*	?	i
SMILES	Abeta yeast res	FUS yeast rescue	aSyn rescue	TDP-43 yeast inh	Akt phos inh
Nc1nn(-c2ccccc2)c(N)c1N=Nc1ccccc1F	i	i	-26%	13µM*	i
Cc1occc1C(=O)N1CCN(c2ccc(Cl)cc2)CC1	i	i	7%	10µM*	i
CCCCCn1c(=O)[nH]c2cc(C(=O)N3CCN(c4cc(Cl)ccc4C)CC3)ccc2c1=O	i	i	/	21%	/
COc1ccc(O)c(/C=N/Nc2nc(Nc3ccccc3)nc(-n3nc(C)cc3C)n2)c1	?	i	8%	22µM*	i
CCOC(=O)/C(C#N)=C1/SC(C)C(=O)N1c1ccc(Br)cc1 (centres undefined)	i	22µM*	0%	0%	i
CC(=O)Nc1sc2c(c1C#N)CCCC2	i	i	0%	16%	i
C=CCn1cnc2c(nnn2-c2cc(C)cc(C)c2)c1=O	i	i	2%	11µM*	i
COc1cccc(NC(=O)CN2CCCN(S(=O)(=O)c3ccc(Br)cc3)CC2)c1	i	i	/	13%	/
Nc1cc([N+](=O)[O-])ccc1OCc1ccccc1	i	/	1%	?	i
CCOCCCNC(=O)c1ccc2c(=O)n(CCc3ccc(OC)c(OC)c3)c(=O)[nH]c2c1	i	i	/	0%[9.22 µM]	/
O=C1Cc2ccccc2C(=O)N1CCc1ccccc1	i	i	2%	13µM*	i
Nc1c(C(=O)c2cccs2)oc2ccccc12	i	i	7%	3%	i
COc1cc(/C=N/Nc2nc(Nc3ccccc3)nc(-n3nc(C)cc3C)n2)cc(OC)c1OC	?	?	0%	-5%[0.397 µM]	i
CCCNC(=O)OCc1cccnc1Sc1ccc(C)cc1	i	i	8%	20µM*	i
COc1ccc2c(c1)C(C)CC(C)(C)N2C(=O)NC1CCCCC1 (centres undefined)	i	i	1%	-23%	i
CCn1c(/C=C/c2ccccc2C)nc2ccccc2c1=O	i	i	-2%	29%	i
CC(=O)n1cc(N(C(=O)CCl)c2ccc(Cl)cc2)c2ccccc21	i	i	2%	22µM*	i
COc1ccc(C(C)(NC(C)=O)c2nc(-c3cccnc3)cs2)cc1 (centres undefined)	i	i	-13%	?	i
CCn1c(C)nc2cc(C(=O)NNC(=O)c3ccc(C)cc3)ccc21	i	i	0%	0%	i
O=C(CCl)N(Cc1ccccc1)c1ccccc1	i	i	-13%	20µM*	i
Cc1noc(C)c1S(=O)(=O)N1CCCC(C(=O)Nc2ccc(C(C)C)cc2)C1 (centres undefined)	i	i	/	-12%	/
COc1cnc(-c2ccccn2)nc1Sc1ccc(Cl)cc1	?	i	-6%	14µM*	i
COc1cccc(C(=O)N2c3ccccc3Sc3ccccc32)c1	i	i	24%	22µM*	i

From PubChem BioAssay
